Measurements reported in PubChem BioAssay (EPA / NIEHS).
The source made the active and inactive calls. Rule for the calls: active = hit-call score of the fitted dose curve at least 0.9, where 1 is the maximum; inactive = score below 0.9.

Assays:
Conditions in all cases: mRNA level, 48 h; actives raise or lower the signal
[1] = read-out: ABC Transporter (ABCB11), ABCB11 (gene 8647); test: LTEA_HepaRG_ABCB11: Life Technologies and Expression Analysis (LTEA) Assay for ABC Transporter (ABCB11) using HepaRG (AID 2283463)
How it was run: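 ABCB11 transcript levels quantified by TaqMan qRT-PCR against three housekeeping genes after 48 h chemical exposure of HepaRG cultures. Concentrations up to 100 uM in half-log steps, 0.5% DMSO vehicle; both induction and suppression scored.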

[2] = read-out: ABC Transporter (ABCC2), ABCC2 (gene 1244); test: LTEA_HepaRG_ABCC2: Life Technologies and Expression Analysis (LTEA) Assay for ABC Transporter (ABCC2) using HepaRG (AID 2283464)
How it was run: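 HepaRG cells were plated 48 h, switched to serum-free induction medium, then exposed in duplicate for 48 h to 8 concentrations (top 100 uM, half-log steps, 0.5% DMSO). ABCC2 mRNA was measured by qRT-PCR normalized to ACTB/GAPDH/POLR2A; bidirectional fitting versus DMSO.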

[3] = read-out: Broad substrate specificity ATP-binding cassette transporter ABCG2 (Homo sapiens) (UniProt Q9UNQ0); test: LTEA_HepaRG_ABCG2: Life Technologies and Expression Analysis (LTEA) Assay for ABC Transporter (ABCG2) using HepaRG (AID 2283465)
How it was run: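 ABCG2 transcript was quantified by TaqMan qRT-PCR against three housekeeping genes in HepaRG cells. Cells were treated in duplicate for 48 h across an 8-point half-log series up to 100 uM, with 0.5% DMSO vehicle. Gain or loss versus DMSO was fit.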

[4] = read-out: ATP-citrate lyase (ACLY), ACLY (gene 47); test: LTEA_HepaRG_ACLY: Life Technologies and Expression Analysis (LTEA) Assay for ATP-citrate lyase (ACLY) using HepaRG (AID 2283466)
How it was run: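 ACLY mRNA quantified by qRT-PCR on Fluidigm arrays against three housekeeping genes, after 48 h chemical treatment of HepaRG cells (top concentration 100 uM, half-log steps, 0.5% DMSO vehicle). Up- or down-regulation fitted relative to DMSO.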

[5] = read-out: Peroxisomal acyl-coenzyme A oxidase 1 (ACOX1) gene, ACOX1 (gene 51); test: LTEA_HepaRG_ACOX1: Life Technologies and Expression Analysis (LTEA) Assay for Peroxisomal acyl-coenzyme A oxidase 1 (ACOX1) gene using HepaRG (AID 2283467)
How it was run: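 ACOX1 transcript levels were quantified by TaqMan qRT-PCR against three housekeeping genes after 48 h chemical exposure of differentiated human HepaRG cells. Exposure used eight half-log steps topping at 100 uM, 0.5% DMSO vehicle, in duplicate. Bidirectional curve fits were made relative to DMSO.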

[6] = read-out: Alkaline Phosphatase, Placental (ALPP) gene, ALPP (gene 250); test: LTEA_HepaRG_ALPP: Life Technologies and Expression Analysis (LTEA) Assay for Alkaline Phosphatase, Placental (ALPP) gene using HepaRG (AID 2283468)
How it was run: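 Differentiated human HepaRG cells were plated and cultured 48 h, then exposed in duplicate for 48 h in serum-free induction medium to eight half-log concentrations from 100 uM in 0.5% DMSO. ALPP mRNA was measured by TaqMan qRT-PCR, normalized to ACTB, GAPDH, POLR2A.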

[7] = read-out: Bcl-2 (BAD) gene, BAD (gene 572); test: LTEA_HepaRG_BAD: Life Technologies and Expression Analysis (LTEA) Assay for Bcl-2 (BAD) gene using HepaRG (AID 2283469)
How it was run: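 Read-out: qRT-PCR of BAD mRNA, normalized to three housekeeping genes. Human HepaRG cultures got 48 h chemical exposure in 0.5% DMSO, duplicate eight-point half-log series topping at 100 uM. Gain or loss of signal fitted versus DMSO vehicle.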

[8] = read-out: Bcl-2 (BAX) gene, BAX (gene 581); test: LTEA_HepaRG_BAX: Life Technologies and Expression Analysis (LTEA) Assay for Bcl-2 (BAX) gene using HepaRG (AID 2283470)
How it was run: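 Cells were thawed, plated for 48 h, moved to serum-free induction medium and dosed for 48 h (highest concentration 100 uM, half-log steps, 0.5% DMSO). Total RNA was then analysed for BAX expression by qRT-PCR.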

[9] = read-out: adenosine kinase (ADK) gene, ADK (gene 132); test: LTEA_HepaRG_ADK: Life Technologies and Expression Analysis (LTEA) Assay for adenosine kinase (ADK) gene using HepaRG (AID 2283471)
How it was run: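 ADK expression quantified by qRT-PCR, normalised to three housekeeping genes, after 48 h exposure of HepaRG cells to eight concentrations (top 100 uM, half-log steps, duplicate, 0.5% DMSO). Up- or down-regulation fitted relative to vehicle.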

[10] = read-out: Alpha-fetoprotein (AFP) gene, AFP (gene 174); test: LTEA_HepaRG_AFP: Life Technologies and Expression Analysis (LTEA) Assay for Alpha-fetoprotein (AFP) gene using HepaRG (AID 2283472)
How it was run: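 Chemicals were tested on differentiated HepaRG cells for 48 hours at eight concentrations up to 100 uM, with 0.5% DMSO as vehicle. AFP expression was then quantified by qRT-PCR and analyzed for gain or loss relative to DMSO.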

Broad substrate specificity ATP-binding cassette transporter ABCG2 (Homo sapiens), sequence (Q9UNQ0 whole entry, looked up): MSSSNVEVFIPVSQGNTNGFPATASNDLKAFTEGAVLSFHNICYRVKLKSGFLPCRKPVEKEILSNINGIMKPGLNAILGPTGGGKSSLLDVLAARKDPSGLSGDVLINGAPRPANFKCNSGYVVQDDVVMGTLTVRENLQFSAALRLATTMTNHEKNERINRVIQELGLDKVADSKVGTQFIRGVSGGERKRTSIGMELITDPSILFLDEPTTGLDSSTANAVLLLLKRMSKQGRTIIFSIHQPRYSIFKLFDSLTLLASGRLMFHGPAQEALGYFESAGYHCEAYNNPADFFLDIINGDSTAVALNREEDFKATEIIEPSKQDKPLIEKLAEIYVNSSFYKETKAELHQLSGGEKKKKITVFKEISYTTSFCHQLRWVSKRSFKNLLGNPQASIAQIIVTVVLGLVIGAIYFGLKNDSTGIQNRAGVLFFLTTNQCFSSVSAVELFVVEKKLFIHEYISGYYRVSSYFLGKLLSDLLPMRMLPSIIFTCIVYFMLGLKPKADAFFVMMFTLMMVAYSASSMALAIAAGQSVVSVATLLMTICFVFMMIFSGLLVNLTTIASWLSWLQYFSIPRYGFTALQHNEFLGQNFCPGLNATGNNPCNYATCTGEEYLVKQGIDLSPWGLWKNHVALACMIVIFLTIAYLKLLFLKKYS

Row | Compound | outcome [1] | outcome [2] | outcome [3] | outcome [4] | outcome [5] | outcome [6] | outcome [7] | outcome [8] | outcome [9] | outcome [10] | AC50 [4] | AC50 [5] | AC50 [8] | AC50 [2]
1 | O=C(N[C@H]1CN2CCC1CC2)c1ccc2c(c1)OCCO2 | inactive | inactive | inactive | inactive | inactive | inactive | inactive | inactive | inactive | inactive |  |  |  | 
2 | Clc1cccc(Cl)c1Cl | inactive | inactive | inactive | inactive | inactive | inactive | inactive | inactive | inactive | inactive |  |  |  | 
3 | O=C(O)C1(c2ccc3c(c2)OC[C@H](Cc2ccc(-c4ccccc4)cc2)[C@H]3O)CCCC1 | inactive | inactive | inactive |  |  | inactive | inactive |  | inactive | inactive | 82.4 µM (active) | 91.7 µM (active) | 66.2 µM (active) | 
4 | CN(C)C(=S)S | inactive | inactive | inactive | inactive | inactive | inactive | inactive | inactive | inactive | inactive |  |  |  | 
5 | CC(C)O.CC(C)O.OCCN(CCO)CCO.OCCN(CCO)CCO.[Ti] | inactive | inactive | inactive | inactive | inactive | inactive | inactive | inactive | inactive | inactive |  |  |  | 
6 | Clc1cccc(Cl)c1 | inactive | inactive | inactive | inactive | inactive | inactive | inactive | inactive | inactive | inactive |  |  |  | 
7 | COc1ccccc1N | inactive | inactive | inactive | inactive | inactive | inactive | inactive | inactive | inactive | inactive |  |  |  | 
8 | Cc1cc(C)cc(C)c1 | inactive | inactive | inactive | inactive | inactive | inactive | inactive | inactive | inactive | inactive |  |  |  | 
9 | Oc1cc(Cl)c(Cl)cc1Cl | inactive | inactive | inactive | inactive | inactive | inactive | inactive | inactive | inactive | inactive |  |  |  | 
10 | OCCN(CCO)CCO | inactive | inactive | inactive | inactive | inactive | inactive | inactive | inactive | inactive | inactive |  |  |  | 
11 | CCCCCCCCCCCCc1cccc(S(=O)(=O)O)c1 | inactive |  | inactive | inactive | inactive | inactive | inactive | inactive | inactive | inactive |  |  |  | 45 µM (active)
12 | N#Cc1cccnc1 | inactive | inactive | inactive | inactive | inactive | inactive | inactive | inactive | inactive | inactive |  |  |  | 
13 | CC(C)(C)c1ccccc1O | inactive | inactive | inactive | inactive | inactive | inactive | inactive | inactive | inactive | inactive |  |  |  | 
14 | Oc1c(Cl)cc(Cl)cc1Cl |  | inactive | inactive | inactive | inactive | inactive | inactive | inactive | inactive | inactive |  |  |  | 
